The results in this text go back to PubChem BioAssay (NCI).

This is part of a sample that, as a whole, favours compounds with a hit. Of some 79,000 tested, about 15% had one in any assay. Values without a mark were called inactive. Active and inactive are the calls of the source. No stated cut-off is given here; in the data, active means growth inhibition above about 70%; inactive means the rest. Where a SMILES comes first, the peptide text is derived from it. [ ]: non-standard residue; d: D form. The star is where a group is joined. Cbz = O=C(OCc1ccccc1)*; Nva = CCC[CH](N)C(=O)O

Experiment [1] can be described thus: NCI Yeast Anticancer Drug Screen. Data for the rad50 strain (AID 155).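 Further: 0% = growth of vehicle-only cultures of the same strain.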 The settings on record: S. cerevisiae rad50 strain growth inhibition; at 50.0 µM; active compounds read high. A digest of the protocol:
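Growth of the mutant yeast was measured after compound exposure and referenced to vehicle-treated cultures.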

A short description of experiment [2]: NCI Yeast Anticancer Drug Screen. Data for the mec2-1 strain (AID 157). The settings on record: S. cerevisiae mec2-1 strain, at 50.0 µM, active compounds read high. A digest of the protocol: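 mec2-1 yeast strain, carrying an alteration in DNA damage repair or cell cycle control, was exposed to compounds; growth inhibition was measured relative to vehicle-treated controls.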

Experiment [3] is described as follows: NCI Yeast Anticancer Drug Screen. Data for the sgs1 mgt1 strain (AID 161).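 Further: 0% = growth of cultures given vehicle only.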 The settings on record: S. cerevisiae sgs1 mgt1 strain, at 50.0 µM, active compounds read high. Put shortly: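 Compounds are added to genetically altered yeast, and growth is compared with cultures given vehicle alone to give percent inhibition.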
The nature of experiment [4]: NCI Yeast Anticancer Drug Screen. Data for the cln2 rad14 strain (AID 165).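 Further: 0% = growth equal to vehicle treated cultures.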 To be noted: S. cerevisiae cln2 rad14 strain, at 50.0 µM, active compounds read high. Put shortly:
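Yeast carrying cln2 and rad14 alterations (cell cycle control and DNA damage repair) were exposed to compounds. Growth inhibition was measured against vehicle-treated controls.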

Experiment [5] is described as follows: NCI Yeast Anticancer Drug Screen. Data for the bub3 strain (AID 167). The settings on record: S. cerevisiae bub3 mutant strain, at 50.0 µM, active compounds read high. Put shortly: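 Whole-cell yeast assay. The mutant strain was incubated with compounds, and growth inhibition was determined by comparison with vehicle-treated cells.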
The nature of experiment [6]: NCI Yeast Anticancer Drug Screen. Data for the mlh1 rad18 strain (AID 175). The settings on record: S. cerevisiae mlh1 rad18 strain growth inhibition; at 50.0 µM; active compounds read high. Put shortly:
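Growth inhibition of the yeast strain was measured after compound exposure and expressed relative to vehicle-treated controls. The strain carries defined defects in DNA damage repair.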

On to `CNc1ccc(C(=O)O)cc1`, for which the growth inhibition in experiment [1] was -7.8%; in experiment [2], -14%; in experiment [3], -2.25%; in experiment [4] it was 5.1%; in experiment [5] it was -0.5%; in experiment [6] it was -9.9%.

For the compound `C(=Nc1ccc2ccccc2c1)c1cccs1`, the growth inhibition in experiment [1] is 1.6%; in experiment [2], -3.2%; in experiment [3], 12.6%; in experiment [4], -12.1%; in experiment [5], 5.1%; in experiment [6], -0.6%.

`CCCC(=O)Oc1cc(C)ccc1C(C)(C)C`: the growth inhibition was -17.9% in experiment [1]; -22.6% in experiment [2]; -12.3% in experiment [3]; -33.6% in experiment [4]; -35.6% in experiment [5]; -42% in experiment [6].

On to `CCCC(NC(=O)OCc1ccccc1)C(=O)NC(CCSC)C(N)=O` (configuration not stated) (Cbz-[Nva]-Met-NH2; configuration not given here), for which the growth inhibition in experiment [1] is 28.2%; in experiment [2], -5.35%; in experiment [3], -5.95%; in experiment [4], 5.6%; in experiment [5], -4.6%; in experiment [6], -27.9%.

With `O=C(CCN1CCCCC1)Nc1ccc2sc3ccccc3c(=O)c2n1`, the growth inhibition in experiment [1] was 51.9%; in experiment [2], -19.7%; in experiment [3], -0.6%; in experiment [4] it was 9.1%; in experiment [5], 11.1%; in experiment [6], 10.7%.

`CC1CN(CC2COc3ccccc3O2)C(C)CN1` (configuration not stated): the growth inhibition is 61.8% in experiment [1]; 17.4% in experiment [2]; 57.2% in experiment [3]; 58.5% in experiment [4]; 53.4% in experiment [5]; 34.2% in experiment [6].

On to `CC(=O)OC1OC(C)C(OC(=O)c2ccccc2)C1OC(C)=O` (configuration not stated), for which the growth inhibition in experiment [1] was 21.1%; in experiment [2] it was -3.15%; in experiment [3], 2.3%; in experiment [4] it was -1.25%; in experiment [5], 6.25%; in experiment [6], 33.6%.

`CCCCCCCCCCCCCCOc1ccc(S(=O)(=O)/N=C(\N)NC(N)=NCCCCCCCCCC)cc1`: the growth inhibition in experiment [1] was 30.2%; in experiment [2], -9.6%; in experiment [3], 10.2%; in experiment [4], -21.1%; in experiment [5], -2.2%; in experiment [6], 2.15%.

Consider `CC(C)(c1cn(Cc2ccccc2)c2ccccc12)c1cn(Cc2ccccc2)c2ccccc12`, for which the growth inhibition in experiment [1] was 39%; in experiment [2] it was 4.2%; in experiment [3] it was 17.9%; in experiment [4], 21.1%; in experiment [5], -4.05%; in experiment [6], 10.8%.

Take `COC(=O)Nn1c(C)c(C(=O)Nc2ccc(OC)cc2)c(C(=O)OC)c1C`: the growth inhibition in experiment [1] is 32.6%; in experiment [2], -16%; in experiment [3] it was 14.3%; in experiment [4] it was 2.8%; in experiment [5], 10.2%; in experiment [6], 21.6%.

`O=C(CCc1ccccc1)NC(=S)Nc1cc(C(F)(F)F)ccc1Cl`: the growth inhibition in experiment [1] was 13.2%; in experiment [2], 14.2%; in experiment [3], 33.5%; in experiment [4] it was -41.8%; in experiment [5], -8%; in experiment [6], 34.9%.

On to `CCOC(=O)C(NC(=O)CC)(Nc1ccc(S(=O)(=O)Nc2onc(C)c2C)cc1)C(F)(F)F` (configuration not stated), for which the growth inhibition was -6.35% in experiment [1]; -15.4% in experiment [2]; -8.85% in experiment [3]; 15.6% in experiment [4]; -6.4% in experiment [5]; -17.4% in experiment [6].

For `COc1ccc(NC(C)=O)cc1Br`, the growth inhibition in experiment [1] was -12.8%; in experiment [2] it was -40.5%; in experiment [3] it was -11.1%; in experiment [4], -16.8%; in experiment [5], -17.6%; in experiment [6] it was -20.9%.

Regarding `CCCCCCC1(C)CCC(=O)O1` (configuration not stated), the growth inhibition is 15.3% in experiment [1]; 8.45% in experiment [2]; 6.2% in experiment [3]; -6.25% in experiment [4]; -5.9% in experiment [5]; 14.4% in experiment [6].

As for `COc1cc(C2CC=CCC2C(=O)O)cc(OC)c1OC` (configuration not stated), the growth inhibition is -13.6% in experiment [1]; 2.4% in experiment [2]; -0.65% in experiment [3]; 7.95% in experiment [4]; -0.25% in experiment [5]; 0.9% in experiment [6].

`CC(C)S(=O)(=O)c1s[nH]c(=O)c1-c1ccccc1`: the growth inhibition in experiment [1] is -14.9%; in experiment [2], -0.1%; in experiment [3], 12.2%; in experiment [4], 5.75%; in experiment [5], -4.15%; in experiment [6] it was -1.2%.

Take `O=C(NNc1nc(CCl)cs1)c1ccccc1Cl`: the growth inhibition is -0.15% in experiment [1]; -31.6% in experiment [2]; 4.75% in experiment [3]; 7.35% in experiment [4]; -11.1% in experiment [5]; -11.6% in experiment [6].

Take `CCOCCOC(=O)OCCOCC`: the growth inhibition was 10.3% in experiment [1]; 1.9% in experiment [2]; 22.4% in experiment [3]; -4.3% in experiment [4]; 12.1% in experiment [5]; 28% in experiment [6].

Regarding `C/C(CC(=O)Nc1cccc([N+](=O)[O-])c1)=N\NC(=O)C[n+]1ccccc1`, the growth inhibition in experiment [1] is 15.5%; in experiment [2] it was -16.9%; in experiment [3], -0.65%; in experiment [4], 19.1%; in experiment [5], 0.5%; in experiment [6] it was -3.35%.

Turning to `O=C(O)CC1CCCc2ccccc2C1=O` (configuration not stated), the growth inhibition in experiment [1] was 34.3%; in experiment [2], 46.3%; in experiment [3], 18.1%; in experiment [4], 25.9%; in experiment [5], 48.5%; in experiment [6], 17.9%.

As for `COc1ccc(C2=NN(C(C)=O)c3nc4ccccc4nc3O2)cc1`, the growth inhibition in experiment [1] is -25.2%; in experiment [2], -28.8%; in experiment [3], -20%; in experiment [4], -5.9%; in experiment [5] it was -24.6%; in experiment [6], -12.6%.

Take `CC(C)(CO)C(O)C(=O)NCCO` (configuration not stated): the growth inhibition in experiment [1] was 14.8%; in experiment [2] it was -0.15%; in experiment [3], 6.05%; in experiment [4], 5.15%; in experiment [5] it was 3.3%; in experiment [6] it was -10.4%.

For `CC1=Nc2ccccc2S/C1=C(/C)NN`, the growth inhibition in experiment [1] was 21.4%; in experiment [2], 8.55%; in experiment [3], 0.2%; in experiment [4], 15.6%; in experiment [5], 1.8%; in experiment [6], 0.9%.

On to `OCC12OCC(O1)C(O)C(O)C2O` (configuration not stated), for which the growth inhibition was -14.6% in experiment [1]; 2.2% in experiment [2]; 1.35% in experiment [3]; -9.35% in experiment [4]; -4.05% in experiment [5]; -16.8% in experiment [6].

Regarding `CC(C)c1ccc(N=Nc2ccc(N(C)C)cc2)cc1`, the growth inhibition in experiment [1] is 4.2%; in experiment [2] it was 1.85%; in experiment [3], -4.55%; in experiment [4] it was -17.9%; in experiment [5] it was -4.7%; in experiment [6], -5.65%.

With `O=P(c1ccccc1)(c1ccccc1)c1ccccc1OCCOCCOc1ccccc1P(=O)(c1ccccc1)c1ccccc1`, the growth inhibition in experiment [1] is -7.2%; in experiment [2] it was -3.75%; in experiment [3], 5.9%; in experiment [4] it was -16.8%; in experiment [5] it was 0.35%; in experiment [6], 13.9%.

With `CCN(CC)/[N+]([O-])=N/OCC(C)O` (configuration not stated), the growth inhibition is 18.4% in experiment [1]; -3.45% in experiment [2]; -3.85% in experiment [3]; 8.35% in experiment [4]; 0.55% in experiment [5]; -12.5% in experiment [6].

`Cc1ccc(N=C(Nc2ccc(C)cc2)C(c2ccccc2)c2ccccc2)cc1`: the growth inhibition is 12% in experiment [1]; -1.85% in experiment [2]; 5.9% in experiment [3]; 7.65% in experiment [4]; 6.5% in experiment [5]; 30.6% in experiment [6].

In the case of `CCN(CC)CCOC(=O)c1ccc(NC(=O)Nc2ccccc2[N+](=O)[O-])cc1`, the growth inhibition in experiment [1] is 19.4%; in experiment [2], 5.5%; in experiment [3], 19.1%; in experiment [4] it was 16.6%; in experiment [5], 15.6%; in experiment [6], 14.8%.

In the case of `CC(C)c1ccc(/C=C2\C=Nc3ccccc32)cc1`, the growth inhibition is 15.8% in experiment [1]; 11.7% in experiment [2]; 28.9% in experiment [3]; 5.2% in experiment [4]; 50.7% in experiment [5]; 20.6% in experiment [6].

Consider `COc1cc(Cn2c(=S)ss/c2=N\C(=S)N(C)C)cc(OC)c1OC`, for which the growth inhibition in experiment [1] is 1.7%; in experiment [2] it was 4.45%; in experiment [3], -0.4%; in experiment [4], 6.45%; in experiment [5] it was -2.25%; in experiment [6], -12%.

For the compound `C/C(=N\NC(N)=O)C(C)(C)O`, the growth inhibition in experiment [1] is 26.8%; in experiment [2], 16.9%; in experiment [3], 7.7%; in experiment [4], 12.4%; in experiment [5] it was 11.5%; in experiment [6], 13.6%.

As for `c1ccc(CSc2ccc3ccccc3c2)cc1`, the growth inhibition is -4.3% in experiment [1]; -20.1% in experiment [2]; -13.5% in experiment [3]; -51.8% in experiment [4]; -4.1% in experiment [5]; -29.9% in experiment [6].

For `CC1(CO)COC(=O)C(C)(C2(C)NC(C)(CO)COC2=O)N1` (configuration not stated), the growth inhibition in experiment [1] was 3.6%; in experiment [2], -17.6%; in experiment [3], -17.6%; in experiment [4], 13.1%; in experiment [5], -24.2%; in experiment [6], 4.05%.

For `COc1ccc2c(c1OC)C(Cc1ccccc1)N1CCc3cc4c(cc3C1C2)OCO4` (configuration not stated), the growth inhibition in experiment [1] is 21.4%; in experiment [2] it was 59%; in experiment [3], 48%; in experiment [4], 50.8%; in experiment [5] it was 51.6%; in experiment [6] it was 77.8% (active).

For the compound `O=[N+]([O-])c1ccc(-c2ccncc2)cc1`, the growth inhibition in experiment [1] was -32%; in experiment [2], -31.9%; in experiment [3], -19.4%; in experiment [4], 20.6%; in experiment [5], -18.1%; in experiment [6], -9.05%.

For `CCC1CC(O)c2ccccc2O1` (configuration not stated), the growth inhibition in experiment [1] was -7.85%; in experiment [2], -4.2%; in experiment [3], -5.95%; in experiment [4], 8.85%; in experiment [5], -0.35%; in experiment [6], -1.65%.
